Screening results: PubChem BioAssay, National Center for Advancing Translational Sciences (NCATS)
An excerpt weighted towards active compounds, which were near 3.7% of everything screened.
TbPYK inhibitor – T. brucei pyruvate kinase inhibition; Potency, µM (highest dose often 76.8 µM), inactives show at the top dose activity, negative = inhibition, most hits filed as inhibitors; 410,000 compounds, 0.12% hits; TbPYK enzyme, Kinase-Glo Plus ATP luminescence, 45 min; also: nearly all actives have a fitted effect of over 50% in size
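Activity of T. brucei pyruvate kinase was followed by Kinase-Glo Plus luminescence after the enzyme reacted 45 min at room temperature with 130 uM ADP (final) and substrate. Test compounds were added before ADP at multiple concentrations.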
Sm TGR inh – S. mansoni TGR enzyme inhibition; AID 485364; Q962Y6; 360,000 compounds, 3% hits; purified TGR, DTNB reduction, TNB absorbance 405 nm; Potency, µM (highest dose often 114 µM), without a hit: at the top dose activity change, negative = inhibition, usual class: inhibitors; also: nearly all actives have a fitted effect of over 60% in size
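Kinetic colorimetric format: TGR-catalysed, NADPH-driven DTNB reduction monitored via TNB absorbance. Enzyme dispensed at 20 nM; compound exposure 15 min at room temperature before reaction start.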
RE007 growth inh – less growth of the S. pombe RE007 Vpr strain. S. pombe RE007 Vpr strain, BacTiter-Glo ATP luminescence, 24 h. Potency, µM (doses to about 92.2 µM), for inactives: top-dose activity change, negative = less growth, usual class: inhibitors. 360,000 compounds, 0.21% hits; active = well fitted falling curve with a large enough effect; inconclusive = small, poorly fitted or top-dose-only effect; inactive = no such curve, though single readings can be large or run the other way; also: nearly all actives have a fitted effect of over 50% in size
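Fission yeast strain RE007, carrying one chromosomally integrated HIV-1 vpr copy, was seeded at OD 0.01 in PMG+AL medium with 23 nL pinned compound. After 24 h at 30 °C and 99% humidity, viability was read by BacTiter-Glo luminescence.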
FMDV antiviral – blocks foot and mouth disease virus; FMDV antiviral cell-based qHTS; 410,000 compounds, 1.2% hits; Potency, µM (top dose mostly 57.9 µM), inactives show at the top dose activity change, negative = inhibition, actives largely listed as inhibitors; AID 1159524; calls by dose curve; tested in HEK293T cells; also: read-out not given here; nearly all actives have a fitted effect of over 45% in size
* marks the source's active call; other numbers are inactive results; ? = inconclusive; nt = not tested or not shown; [ ] = another dose, or the depositor's remark. Unless noted, calls follow the shape of the dose curve; as a rule, active = well fitted curve in the direction sought with a large enough effect; inconclusive = small, poorly fitted or top-dose-only effect, or another doubt; inactive = no such curve, though single readings can be large; an effect the other way counts as inactive or inconclusive. % is scaled to controls: 0 for no effect and ±100 for the full control effect; potency is read from the fitted curve at half-maximal effect.

SMILES	TbPYK inhibitor	Sm TGR inh	RE007 growth inh	FMDV antiviral
O=C1CC(NNc2ccccc2)C(=O)N1c1ccc(N2CCCCC2)cc1 (centres undefined)	-3%	45µM*	-16%	11%
COc1ccc(C(=O)c2ccsc2N)cc1	-7%	13µM*	-12%	31%
Cc1cc(CNC(=O)c2cnn(-c3nccc(-c4ccc5c(c4)OCO5)n3)c2C2CC2)on1	nt	nt	nt	30%
COc1ccc(Oc2c(C)oc3cc(OC(=O)N(C)C)ccc3c2=O)cc1	-4%	22µM*	-2%	-20%
O=C1C(=O)c2ccccc2C(O)=C1c1cccc([N+](=O)[O-])c1	-3%	9%	-26%	40µM*
O=C(Cn1ncc(Cl)c(Cl)c1=O)N1CCc2ccccc21	0%	16µM*	0%	?
CN(C)C(=O)c1ccc(-c2nccc(-n3ccnc3)n2)cc1	nt	nt	nt	1%
Cc1ccc2oc(-c3ccc(NC(=O)c4oc5ccc(Cl)cc5c4C)cc3)nc2c1	1%	6%	nt	-18%
O=C1N=C(N2CCN(c3ccccc3)CC2)S/C1=C/c1ccco1	-3%	?	4%	11%
Cc1ccc(-n2[nH]c(=O)c(-c3ccccn3)c2C)cc1	-6%	0%	-15%	7.1µM*
CCN(CC)C(=O)c1cccc(-c2csc(C(C)(O)c3ccccc3)n2)c1 (centres undefined)	-4%	nt	0%	?
Cc1ccc2nc(NC(=O)CSc3cc(C)[nH]c(=O)n3)sc2c1	1%	7%	nt	36%
CCOC(=O)c1c(-c2cccs2)csc1NC(=O)CN1CCOCC1	-8%	1%	19%	?
C#CC(=O)N(c1cccc(OC)c1)C(C(=O)NC1CCCC1)c1cccs1 (centres undefined)	-3%	7.9µM*	10%	nt
N#C/C(=C\c1ccc(-c2ccc(F)cc2F)o1)c1nc2ccccc2[nH]1	-2%	-2%	nt	0%
CCC(=O)N1CCN(c2nc(CC)nc3sc4c(c23)CCCC4)CC1	-2%	3%	0%	?
Cc1ccccc1NC(=O)c1ccc(F)c(S(=O)(=O)N2CCN(c3ccccn3)CC2)c1	-4%	-3%	3%	22µM*
O=C(NCc1ccncc1)c1cccc(S(=O)(=O)N2CCc3ccccc32)c1	-2%	28µM*	2%	?
O=C(O)C1(S(=O)(=O)CCC(F)=C(F)F)CC1	-3%	32µM*	5%	-13%
Cc1ccc(C)c(-n2c(-c3csc(C)c3)n[nH]c2=S)c1	?	-4%	-5%	-2%
COc1ccc(OC)c(NC(=O)c2cccc(N3C(=O)C4C5C=CC(C6CC56)C4C3=O)c2)c1 (centres undefined)	2%	3%	-6%	25µM*
CCCCn1c(=O)[nH]c(=O)c2c1nc(-c1ccc(-c3ccccc3Br)o1)n2CCOC	-28%	?	-24%	-19%
CCOC(=O)N1CCN(CC(=O)Nc2c(C(=O)OC)[nH]c3ccc(Cl)cc23)CC1	3%	-6%	5%	32µM*
COC1CC(C)C(OC)c2cc(O)cc(c2O)NC(=O)C(C)=CC=CC(C)C(OC(N)=O)C(C)=CC(C)C1OC (centres undefined)	?	nt	15%	126µM*
CC(=O)C1(O)Cc2c(O)c3c(c(O)c2C(OC2CC(N)C(O)C(C)O2)C1)C(=O)c1c(O)cccc1C3=O (centres undefined)	2%	nt	nt	nt
SMILES	TbPYK inhibitor	Sm TGR inh	RE007 growth inh	FMDV antiviral
COCCNC(=O)c1c(N)n(Cc2ccco2)c2nc3ccccc3nc12	-14%	40µM*	3%	nt
COc1ccc(C(=O)NCC23C=CC(O2)C2C(=O)N(Cc4ccccc4)C(=O)C23)cc1 (centres undefined)	-2%	3.5µM*	25µM*	?
COc1ccc(C(=O)NCCN2Cc3ccccc3OC(c3ccsc3)C2)c(OC)n1 (centres undefined)	nt	nt	nt	-10%
C=CCn1c(N)c(C(=O)NCC2CCCO2)c2nc3ccccc3nc21 (centres undefined)	0%	13%	-2%	nt
Fc1ccc(C[n+]2csc3ccccc32)cc1	?	0%	18%	-9%
O=C(c1ccc(Cl)c(S(=O)(=O)N2CCCCCC2)c1)N1CCN(c2ccccn2)CC1	0%	-13%	-1%	28µM*
Cc1ccc(-c2nc3cc(C)ccc3o2)cc1	1%	0%	4%	10µM*
Cc1ccc(N2C(=O)CC(Nc3ccccc3)C2=O)cc1 (centres undefined)	-1%	-20%	-7%	nt
COc1ccc(C2=NC(c3ccccc3)CO2)cc1 (centres undefined)	nt	0%	nt	nt
CCCCN(C)C(=O)C1CCC(Cn2c(=O)[nH]c3ccsc3c2=O)CC1 (centres undefined)	-2%	5%	nt	1%
CC(=O)/C(=C/c1ccccc1)C(=O)Nc1ccccc1C	-10%	45µM*	0%	14µM*
CCC(Sc1nc2ncccc2[nH]1)C(=O)Nc1ccccc1F (centres undefined)	4%	3%	nt	-11%
Cc1nc(Nc2ccccc2)sc1C(=O)c1ccccc1	0%	-13%	-27%	15%
COc1ccc(NC(=O)/C(Cl)=C(/Cl)S(=O)(=O)Cc2ccccc2)cn1	-4%	10µM*	?	20µM*
O=C1C(Cl)=C(N2CCOCC2)C(=O)N1c1ccccc1F	10%	40µM*	-1%	-6%
Cc1cc(-c2csc(NC(=O)c3ccc(S(=O)(=O)N(C)C)cc3)n2)c(C)n1-c1ccccc1	-2%	-14%	-10%	32µM*
COc1ccc2cc(CCNC(=O)c3cccc([N+](=O)[O-])c3)c(=O)[nH]c2c1	1%	-2%	-16%	?
CC(NC(=O)c1cccnc1)c1nnc2n1CCN(Cc1ccc(-c3ccccc3)cc1)CC2 (centres undefined)	nt	nt	nt	-10%
CCc1cccc2c(-c3ccccc3)nc(SCC(=O)Nc3ccccc3)nc12	-2%	10%	nt	-18%
Cc1ccc(N/N=C/c2ccc(N3CCOCC3)cc2)cc1C	-3%	25µM*	22%	22%
CC(C)N1C(=O)CC(Nc2ccc(N3CCOCC3)cc2)C1=O (centres undefined)	-4%	35µM*	-7%	44%
COc1ccc(-c2noc(CC(=O)Nc3cc(OC)ccc3OC)n2)cc1	0%	-4%	nt	-22%
COc1ccc(C(C)=O)cc1COC(=O)c1ccc(S(=O)(=O)N2CCOCC2)cc1	3%	18µM*	-17%	-14%
CC(C)N1CCc2c(sc(NC(=O)c3ccc(S(=O)(=O)N4CCOCC4)cc3)c2C#N)C1	0%	45µM*	11%	-11%
COC1OC(COC(=O)c2ccccc2)C(OC(=O)c2ccccc2)C1OC(=O)c1ccccc1 (centres undefined)	-2%	0%	5%	-20%
Cc1cc(C)n(-c2ccc(C(=O)Nc3ccc(C)c(S(=O)(=O)N4CCOCC4)c3)cc2)n1	4%	1%	22%	14µM*
CC(C)CCC(CC(C)O)c1n[nH]c(=S)n1-c1ccccc1 (centres undefined)	4.5µM*	6%	28%	-1%
O=C(Nc1ccc(Cl)c(C(F)(F)F)c1)c1nc2ccccc2nc1N1CCCCC1	-7%	3%	nt	?
O=C(c1ccc(Cl)cc1)c1ccccc1C(=O)N1CCOCC1	-7%	3%	-11%	nt
